Screens as filed in PubChem.
D2 ag-1: agonists of human D2 dopamine receptor (beta-arrestin); P14416; DiscoveRx PathHunter D2 beta-arrestin, luminescence, 90 min; 100% = 57 uM dopamine signal; activation, % (no concentration beside the values); 0.084% of 360,000 active; AID 624465; in the data active = activation above about 40%; inconclusive = between about 15% and that limit
Target sequence (P14416 whole entry, looked up): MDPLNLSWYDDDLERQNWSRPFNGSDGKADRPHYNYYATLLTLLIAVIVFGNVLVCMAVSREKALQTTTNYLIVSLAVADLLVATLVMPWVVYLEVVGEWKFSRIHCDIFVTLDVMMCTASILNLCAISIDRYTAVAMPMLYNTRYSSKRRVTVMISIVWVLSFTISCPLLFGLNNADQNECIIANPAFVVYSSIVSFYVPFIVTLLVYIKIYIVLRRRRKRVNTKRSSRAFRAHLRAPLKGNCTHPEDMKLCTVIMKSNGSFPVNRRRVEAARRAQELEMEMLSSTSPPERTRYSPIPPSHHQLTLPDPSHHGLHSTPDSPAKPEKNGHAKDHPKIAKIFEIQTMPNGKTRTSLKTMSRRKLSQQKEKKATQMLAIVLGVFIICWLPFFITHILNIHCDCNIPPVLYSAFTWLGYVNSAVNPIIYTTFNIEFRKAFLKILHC
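DiscoveRx PathHunter D2 beta-arrestin cells (2,100/well) attached overnight, then compound-stimulated 90 min at 37 C in HBSS/10 mM HEPES/0.1% Tween-20 buffer; beta-galactosidase complementation read by luminescence after 1 h at ambient temperature. Dopamine 57 uM final (EC100) as control.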
D2 antagonist: antagonizes the human D2 dopamine receptor | inhibition, % at 10 µM | 2% of 340,000 active | HEK293 TREx D2 cells, calcium flux, dopamine EC80 | P14416 | AID 485344; in the data active = inhibition above about 30%; inactive = below that, where a call was filed; also: 0% is about no effect
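Read-out: kinetic calcium fluorescence (1 cycle/s) in inducible HEK293 T-REx D2 cells after an EC80 dopamine addition that followed 180 s compound preincubation. Loss of the dopamine response indicates antagonism.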
D2 PAM-1: potentiates the human D2 dopamine receptor allosterically | P14416 | DiscoveRx D2 beta-arrestin cells, luminescence, 90 min; 100% = 57 uM dopamine signal | potentiation, % (no concentration beside the values) | 0.23% of 360,000 active; in the data active = potentiation above about 50%; inconclusive = mostly about 30% to 49%
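PathHunter D2 cells, attached overnight at 37 deg C, received compound in DMSO plus dopamine at EC20 (50 nM final) for 90 min at 37 deg C. Beta-arrestin recruitment was read as luminescence after 1 h with detection reagent at ambient temperature.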
D2 PAM-2: positive allosteric modulators of human D2 dopamine receptor; HEK293 T-REx D2, calcium flux, EC20 dopamine potentiation; potentiation, % at 10 µM; 0.34% of 340,000 active; P14416;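 active = potentiation over 3 SD above the plate norm, cut at about 30% in these data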; also: 0% is about no effect
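Potentiation of an EC20 dopamine calcium response measured kinetically over 180 s, after a preceding 180 s compound-only read flagging agonists. Cells: inducible Hek293 Trex D2 line, 4000/well, cultured overnight at 30 C before dye loading.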
D2 ag-2: activates the human D2 dopamine receptor; P14416; HEK293 T-REx D2 cells, calcium flux agonist mode; activation, % at 2 µM; 0.53% of 340,000 active; AID 485358;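 active = activation over 3 SD above normal in the single-dose calcium agonist read, cut at about 30% in these data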; also: 0% is about no effect
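HEK293 Trex D2 cells, tetracycline-induced, o/n 30 C 5% CO2; no-wash Ca dye, RT 30–90 min; 10-cycle baseline, 23 nl cpd added, kinetic Ca read 180 s; agonist hits = positive Ca response.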
* = called active by the depositor; ? = inconclusive; . = no result given. In the library only some 2.4% were active in any assay of this set; here they are far more common.

SMILES | D2 ag-1 | D2 antagonist | D2 PAM-1 | D2 PAM-2 | D2 ag-2
CC(=O)Nc1sc(N/N=C\c2ccccc2Cl)nc1-c1cccs1 | 14 | -11 | 55* | 23 | -1
COCCN(C(=O)c1ccccc1)c1nnc(-c2cccnc2)s1 | -3 | 48* | -1 | 8 | 0
Cc1c(NC(=O)CSCc2ccc(Br)cc2)c(=O)n(-c2ccccc2)n1C | -4 | 42* | -5 | -6 | 0
CCCc1nc2ccc(NC(=O)c3ccco3)cc2c(=O)n1Cc1ccc(Cl)cc1 | -3 | 0 | -6 | 45* | 0
Cc1ccccc1NC(=S)NC1CC2CCC(C1)N2Cc1ccco1 (stereo unspecified) | -2 | 39* | -21 | -18 | 0
CCCc1cc(C(N)=O)c(NC(=O)c2ccoc2C)s1 | -5 | 31* | -11 | . | 2
COc1cc(C(=O)NCC(=O)N/N=C/c2ccc(-c3cccc([N+](=O)[O-])c3)o2)cc(OC)c1OC | -6 | 50* | -12 | -24 | -1
Cc1ccc2c(=O)c(C(=O)c3ccccc3)cn(CC(=O)NCc3ccccc3)c2n1 | . | . | . | -7 | 0
Cc1cc(C(N)=O)c2ccccc2n1 | 2 | 50* | 8 | -14 | -1
CCCCCCSc1ccc(-c2nc3ccc(C)cn3c2NCc2ccccc2)cc1 | -2 | 34* | -4 | -6 | 0
CCOc1ccc(C(=O)O/N=C(\N)c2ccccn2)cc1 | ? | 2 | 55* | -3 | 1
Cn1c(=O)oc2cc(S(=O)(=O)CCC(=O)N3CCN(c4cccc(Cl)c4)CC3)ccc21 | . | . | . | -9 | 1
C=CCNCCOc1c(C)cc(C)cc1Cl | -1 | 32* | -29 | -22 | 0
CN1CCN(c2nc(-c3ccccc3)cc(C(F)(F)F)n2)CC1 | -3 | 75* | -36 | -7 | -1
Cc1ccccc1N1C(=O)CC(Nc2ccc3c(c2)OCO3)C1=O (stereo unspecified) | -6 | 31* | -4 | -2 | -1
Cc1cc(/C(N)=N/OC(=O)c2ccc(Cl)cc2)no1 | 2 | -7 | -4 | -7 | -1
CCCOc1ccc(C(=O)NNC(=S)NC(=O)CC)cc1 | -6 | 72* | -18 | -11 | 0
CCOc1ccc(N(C)C(=O)c2oc(=O)c3ccccc3c2-c2ccccc2)cc1 | . | . | . | . | 0
Cc1cc(C)c(NC(=O)CCCn2c(C)c3cnn(-c4ccccc4)c(=O)c3c2C)c(C)c1 | . | . | . | -11 | -1
Cc1nnc(SC(C)C(=O)NCC2CCCO2)s1 (stereo unspecified) | -3 | 31* | 6 | -9 | 0
Cc1ccc(S(=O)(=O)CCC(=O)OCc2nc(N)nc(Nc3ccccc3C)n2)cc1 | -2 | -2 | ? | 21 | 0
CC(CCc1ccccc1)NC(=O)CN1CCN(Cc2ccccc2)C1=O (stereo unspecified) | -2 | -7 | -4 | -7 | 1
O=S1(=O)CCC(NS(=O)(=O)c2cccc3cccnc23)C1 (stereo unspecified) | -1 | -8 | 12 | 34* | -1
CC(C)(C)OC(=O)N1CCN(C(=O)c2[nH]cnc2C(=O)Nc2ccc(Cl)cc2)CC1 | -1 | . | -24 | . | .
Cc1cc(N2CCN(Cc3nc(-c4ccc(F)cc4)oc3C)CC2)cc(C)n1 | -3 | 18 | -10 | -1 | 0
SMILES | D2 ag-1 | D2 antagonist | D2 PAM-1 | D2 PAM-2 | D2 ag-2
Cc1ccc(C2C=C(c3ccc(Cl)cc3)Nc3nc(NC(=O)c4ccco4)nn32)cc1 (stereo unspecified) | . | . | . | 11 | 0
CC(C)CN(C(=O)Cn1nnc(-c2ccc(F)cc2)n1)C1CCS(=O)(=O)C1 (stereo unspecified) | -6 | 55* | -67 | -6 | 1
Cc1ccc2c(c1)[nH]c1c(N3CCN(Cc4ccccc4)CC3)ncnc12 | 2 | -28 | -32 | 16 | 1
Cc1[nH]c2c(C)cccc2c1CCNC(=O)c1ccc2c(c1[N+](=O)[O-])C(=O)c1ccccc1C2=O | ? | -5 | 93* | -7 | 0
O=C(C#Cc1ccccc1)Nc1ccc(F)cc1 | 0 | 47* | -24 | -19 | 0
Cn1cc(C(=O)N2CCc3ccccc3C2)c(=O)c2cc(S(=O)(=O)N3CCCCC3)ccc21 | . | -11 | . | -17 | 1
COC(=O)Nc1nnc(/C=C/c2ccc(OC)cc2)s1 | 3 | 31* | 9 | 1 | 2
O=C(CN1CCc2ccccc2C1)Nc1ccc(Br)cc1 | -1 | 58* | -40 | -22 | 1
Cn1c(=O)c(/C=C/c2ccc(F)cc2)nc2ccccc21 | -2 | 8 | -9 | 5 | 0
Cc1cc(C)c2c(c1)c(C)cc1nnc(SCC(=O)c3ccccc3)n12 | . | . | . | -7 | .
Cc1cc(C)c(-c2cc(C(F)(F)F)no2)c(=O)[nH]1 | 3 | 32* | 1 | -10 | 2
C/C(=N\NC(=O)CC#N)c1ccc(Oc2ccccc2)cc1 | -3 | 5 | -3 | 39* | 1
CCC(=O)Oc1ccc(C(=O)Nc2c[nH]c(=O)[nH]c2=O)cc1 | -2 | 35* | 8 | -2 | 2
Cc1ccc2c(nc3s/c(=C\c4ccc(-c5ccccc5C(=O)O)o4)c(=O)n32)c1C | -4 | -8 | -5 | -9 | 40*
O=S(=O)(NCCN1CCCC1)c1cccc2cccnc12 | -2 | -10 | -6 | 0 | 1
O=C(NCc1ccc2c(c1)OCO2)Nc1cccc2ccccc12 | -4 | -10 | -7 | -18 | 0
COC(=O)C1=C(C(=O)OC)SC(=C2C(=S)C(C)(C)N(C(=O)CC(C)C)c3ccccc32)S1 | 0 | 30* | -12 | 9 | 0
CCOc1ccc(OC(=O)c2cn(-c3ccc(C)cc3)c(=O)c3ccccc23)cc1 | . | . | . | 8 | 1
Cc1ccccc1Nc1c(-c2ccc(N3CCOCC3)cc2)nc2ccc(Br)cn12 | . | . | . | -1 | -1
Cc1cc(Cl)ccc1OCCCC(=O)NCCCn1ccnc1 | -4 | 36* | -8 | 0 | 2
O=C(c1ccc2c(=O)n3c(nc2c1)CCCCC3)N1CCN(c2ccc(F)cc2)CC1 | -1 | 0 | 2 | 3 | 0
COc1cccc(CC2(CO)CCCN(Cc3ccccc3Cl)C2)c1 (stereo unspecified) | -2 | -15 | 0 | -5 | -1
CC(=O)N(C)c1nnc(-c2ccccn2)s1 | -3 | 43* | 13 | 1 | -1
CCCCNC(=O)CSc1nc2cc3c(cc2c(=O)n1CCCC(=O)NCc1ccc2c(c1)OCO2)OCO3 | . | . | . | -18 | 1
COc1cc(CN(C(=O)COc2ccc(Br)cc2)c2ccccn2)cc(OC)c1OC | . | . | . | 12 | 0
